In PubChem BioAssay (Tox21):
Results filed as inconclusive are left out. A number with no mark means an inactive call. Calls of active or inactive are those of the source. Calls follow the shape of the dose curve; as a rule, active = well fitted cell-killing curve with a large enough effect in the repeat runs; inconclusive = weak or mixed curves, or effect the other way; inactive = flat fitted curve, though single readings scatter.

Experiment: cAMP Responsive Elements (CRE) small molecule agonists, cell-based qHTS assay: qHTS cell viability counter screen (AID 2060914);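 also: viability read after 3 h of compound exposure; nearly all actives have a fitted effect of over 50% in size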
Details: CRE-bla HEK293T viability, CellTiter-Glo luminescence, 5 h; series mostly up to 92.4 µM; activity change, negative = cytotoxicity: at the top concentration
Source text: National Center for Advancing Translational Sciences [NCATS]
Division of Preclinical Innovation [DPI]
U.S. Environmental Protection Agency [EPA]
National Institutes of Environmental Health Sciences [NIEHS]
National Toxicology Program [NTP]
U.S. Food and Drug Administration [FDA]
CREB (cyclic-AMP Responsive Element Binding Protein) is a cellular transcription factor. It binds to certain DNA sequences called cAMP Responsive Elements (CRE) and regulates the transcription of the genes. […] This cell line can be used to find agonists/antagonists of the cyclic AMP signaling pathway. The activation of the report gene under culture conditions can be detected by fluorescence intensity. This cell line has been used to screen the Tox21 10K compound library to identify agonists that induce oxidative stress. The cytotoxicity of the Tox21 compound library against the CRE-bla cell line was tested in parallel by measuring the cell viability using CellTiter-Glo assay (Promega, Madison, WI) in the same wells.
Tox21 Assay Protocol Summary:
CRE-bla Hek 293T cells were suspended in assay medium (DMEM containing 10% dialyzed FBS, 0.1 mM NEAA, 1 mM sodium pyruvate and 25 mM HEPES) and dispensed at 2,000 cells/5 uL /well into 1536-well black wall/clear bottom plates using a Multidrop Combi (ThermoFisher Scientific, Waltham, MA) dispenser. After the assay plates were incubated at 37 C/5% CO2 for 18 hrs, 23 nL of compounds dissolved in DMSO, positive controls or DMSO only was transferred to the assay plate by a pintool workstation (Kalypsys, San Diego, CA). After the plates were incubated at 37 C/5% CO2 for 3 hrs, 1 uL of LiveBLAzer B/G FRET substrate (Invitrogen, Carlsbad, CA) was added to each well using Bioraptr Flying Reagent Dispenser (FRD, Aurora Discovery, San Diego, CA). The plates were incubated at room temperature for 2 h, then fluorescence intensities were measured using an Envision plate reader (PerkinElmer, Shelton, CT) at Excitation 405nm, Emission 460nm and 530nm. The % activity was determined from the ratio of 460nm/530nm. For cell viability readout that measures cytotoxicity, 4 uL /well of CellTiter-Glo reagent was added into the assay plates using Bioraptr FRD. After 30 min incubation at room temperature, the luminescence intensity in the assay plates was measured using a ViewLux (PerkinElmer, Shelton, CT) plate reader.
% is scaled to controls: 0 for no effect and ±100 for the full control effect; potency is read from the fitted curve at half-maximal effect.

SMILES | activity change, negative = cytotoxicity | Potency
COc1cc(C[C@@H](C)N)c(OC)cc1Br | -0.891% | –
Nc1ccc(-c2ccc(N)c(N)c2)cc1N | – | inactive
C[C@]12CC[C@H]3[C@@H](CCC4=CC(=O)CC[C@@H]43)[C@@H]1CC[C@@H]2OC(=O)CCc1ccccc1 | 9.56% [at 42.5 µM] | –
COc1cccc(C=O)c1 | 0.656% | –
C1=CCC=C1 | 0.14% | –
N#Cc1cccnc1 | – | inactive
CC(Cc1ccccc1)N(C)Cc1ccco1 (stereo not given) | 0.313% [at 42.5 µM] | –
CC(C)(C#N)N=NC(C)(C)C#N | – | inactive
O=C1c2ccccc2C(=O)N1SC(Cl)(Cl)Cl | – | inactive
CCCCC#N | -2.16% | –
CCOC(=O)NC(=S)Nc1ccccc1NC(=S)NC(=O)OCC | 20% | –
ClC(Cl)=C(c1ccc(Cl)cc1)c1ccc(Cl)cc1 | -10.6% | –
CCCCc1c(C)nc(NCC)nc1OS(=O)(=O)N(C)C | 4.77% | –
CCCCN(CCCC)C(=S)S | -2.39% | –
ClCc1cccnc1 | – | inactive
Cl | – | inactive
O=C(O)Cc1ccccc1 | – | inactive
COC(=O)C(c1ccccc1)C1CCCCN1 (stereo not given) | -10.5% | –
Clc1ccccc1Cl | – | inactive
COc1cc(OC)nc(NC(=O)NS(=O)(=O)c2ncccc2OCC(F)(F)F)n1 | 0.864% | –

SMILES | activity change, negative = cytotoxicity | Potency
CNC(=O)Oc1c(C(C)(C)C)cc(C)cc1C(C)(C)C | -0.15% | –
C=CC(=O)OCCO | – | inactive
N#Cc1c[nH]cc1-c1cccc2c1OC(F)(F)O2 | -7.73% | –
CC(O)CCO (stereo not given) | – | inactive
CC(O)CN(CC(C)O)CC(C)O (stereo not given) | – | inactive
Clc1cc(C(Cl)(Cl)Cl)cnc1Cl | 4.15% | –
c1ccc(-c2cccc(-c3ccccc3)c2)cc1 | -23.9% | –
[O]=[Cr][O][Cr]=[O] | -9.27% | –
O=C(N/N=C/c1ccc([N+](=O)[O-])o1)c1cc([N+](=O)[O-])cc([N+](=O)[O-])c1O | -1.14% [at 42.5 µM] | –
Cc1nc2ccccc2c(=O)n1-c1ccccc1Cl | -0.0903% | –
CCNc1nc(NC(C)C)nc(OC)n1 | 24.4% | –
CC(=O)c1ccc(-c2ccccc2)cc1 | 0.957% | –
CC(O)C(=O)[O][Hg][c]1ccccc1 (stereo not given) | – | 12.2 µM (active)
C=CCOC(Cn1ccnc1)c1ccc(Cl)cc1Cl (stereo not given) | – | inactive
Clc1cnc(Oc2ccc(Oc3ncc(Cl)cc3Cl)cc2)c(Cl)c1 | – | inactive
Clc1cc(Cl)c(-c2cc(Cl)c(Cl)cc2Cl)cc1Cl | -5.53% [at 42.5 µM] | –
CCS(=O)(=O)C(C)(C)S(=O)(=O)CC | 4.66% [at 42.5 µM] | –
Clc1ccc(-c2ccccc2)cc1 | 4.63% | –
C[C@]12CC[C@H](O)CC1=CC[C@@H]1[C@@H]2CC[C@]2(C)C(=O)CC[C@@H]12 | – | inactive
CCCN(CCOc1c(Cl)cc(Cl)cc1Cl)C(=O)n1ccnc1 | – | inactive
